# Measured values as given in the supplement of paper PMC11732987, “Enantioselective OTUD7B fragment discovery through chemoproteomics screening and high-throughput optimisation” (Communications Chemistry, 2025).
# Values without a mark were called inactive.
# What was measured:
# Test in all cases: log2 ratio of Biotin-Ahx-Ub-VS probe labelling (fragment/DMSO); higher = less target engagement (more negative = stronger competition), active = hit call of the paper (q ≤ 0.05, log2 ratio ≤ -1)
# Details in all cases: compound concentration: 200 uM; treatment time: 3 h
# OTUD6B = molecular target: T1, OTUD6B (UniProt Q8N6M0)
# T1 sequence (whole entry): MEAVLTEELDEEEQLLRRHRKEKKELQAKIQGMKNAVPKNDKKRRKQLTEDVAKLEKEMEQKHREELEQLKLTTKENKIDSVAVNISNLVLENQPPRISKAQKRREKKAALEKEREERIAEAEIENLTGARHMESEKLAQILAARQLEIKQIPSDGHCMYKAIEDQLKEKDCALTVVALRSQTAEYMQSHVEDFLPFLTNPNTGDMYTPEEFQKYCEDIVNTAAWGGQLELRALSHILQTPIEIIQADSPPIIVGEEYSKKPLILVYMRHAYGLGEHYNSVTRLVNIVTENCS
# How it was run: (§1)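 Average log2 ratios of fragment over vehicle were obtained by unpaired t-test from global-median-normalised Spectronaut label-free quantities. Proteins with ≥2 unique peptides were included. HEK293T lysate (495 µg per sample) was treated in triplicate with fragment at 200 µM or vehicle for 3 h, then with Biotin-Ahx-Ub-VS at 0.5 µM final for 1 h, and labelled DUBs were NeutrAvidin-enriched and run by diaPASEF LC-MS/MS.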
# OTUD7B = molecular target: T2, OTUD7B (UniProt Q6GQQ9)
# T2 sequence (whole entry): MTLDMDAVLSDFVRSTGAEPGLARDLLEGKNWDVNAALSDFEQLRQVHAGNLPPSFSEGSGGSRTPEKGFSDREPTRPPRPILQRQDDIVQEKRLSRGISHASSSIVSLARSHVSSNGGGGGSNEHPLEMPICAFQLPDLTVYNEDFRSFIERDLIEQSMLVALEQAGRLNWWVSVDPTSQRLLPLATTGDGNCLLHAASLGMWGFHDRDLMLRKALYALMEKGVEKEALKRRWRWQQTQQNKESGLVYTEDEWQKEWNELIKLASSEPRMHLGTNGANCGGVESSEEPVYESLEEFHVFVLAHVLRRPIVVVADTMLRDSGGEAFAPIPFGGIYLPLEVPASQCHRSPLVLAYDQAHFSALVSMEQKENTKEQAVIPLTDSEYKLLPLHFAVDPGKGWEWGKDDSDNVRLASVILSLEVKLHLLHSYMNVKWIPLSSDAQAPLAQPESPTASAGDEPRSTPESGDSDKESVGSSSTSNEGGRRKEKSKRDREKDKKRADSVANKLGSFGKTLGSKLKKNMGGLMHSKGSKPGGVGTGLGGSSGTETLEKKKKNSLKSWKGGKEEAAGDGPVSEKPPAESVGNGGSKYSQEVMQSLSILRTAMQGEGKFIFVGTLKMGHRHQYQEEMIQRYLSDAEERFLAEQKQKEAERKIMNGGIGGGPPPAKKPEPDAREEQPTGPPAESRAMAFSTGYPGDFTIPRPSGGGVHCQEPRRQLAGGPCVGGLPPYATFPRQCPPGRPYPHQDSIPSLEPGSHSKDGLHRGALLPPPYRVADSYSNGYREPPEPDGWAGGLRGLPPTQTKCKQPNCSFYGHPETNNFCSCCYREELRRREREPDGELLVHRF
# How it was run: as §1
# PRPF8 = PRPF8 (UniProt Q6P2Q9)
# How it was run: as §1
# PSMD7 = molecular target: T3, PSMD7 (UniProt P51665)
# T3 sequence (whole entry): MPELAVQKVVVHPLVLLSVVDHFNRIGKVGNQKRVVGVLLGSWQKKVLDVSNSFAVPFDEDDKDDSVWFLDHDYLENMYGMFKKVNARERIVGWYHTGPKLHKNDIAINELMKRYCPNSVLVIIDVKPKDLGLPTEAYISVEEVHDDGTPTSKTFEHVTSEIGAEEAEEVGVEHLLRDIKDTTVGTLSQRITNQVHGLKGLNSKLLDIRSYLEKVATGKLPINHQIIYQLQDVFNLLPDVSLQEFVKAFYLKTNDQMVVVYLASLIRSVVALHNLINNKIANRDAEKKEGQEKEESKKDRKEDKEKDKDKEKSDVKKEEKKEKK
# How it was run: as §1
# UCHL1 = UCHL1 (UniProt P09936)
# UCHL1, sequence (P09936 whole entry, looked up): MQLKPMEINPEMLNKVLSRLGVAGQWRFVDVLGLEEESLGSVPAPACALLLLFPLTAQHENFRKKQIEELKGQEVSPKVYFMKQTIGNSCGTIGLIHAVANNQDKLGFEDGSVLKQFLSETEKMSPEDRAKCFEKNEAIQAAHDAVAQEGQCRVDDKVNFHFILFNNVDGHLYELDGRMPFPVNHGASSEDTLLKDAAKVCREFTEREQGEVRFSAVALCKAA
# How it was run: as §1
# UCHL3 = molecular target: T4, UCHL3 (UniProt P15374)
# T4 sequence (whole entry): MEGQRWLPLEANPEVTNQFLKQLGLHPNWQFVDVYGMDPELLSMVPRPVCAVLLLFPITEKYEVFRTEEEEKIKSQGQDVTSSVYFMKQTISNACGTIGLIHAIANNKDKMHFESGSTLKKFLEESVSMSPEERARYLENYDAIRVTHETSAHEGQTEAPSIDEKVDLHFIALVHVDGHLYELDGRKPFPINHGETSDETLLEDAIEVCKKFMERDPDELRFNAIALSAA
# How it was run: as §1
# UCHL5 = molecular target: T5, UCHL5 (UniProt Q9Y5K5)
# T5 sequence (whole entry): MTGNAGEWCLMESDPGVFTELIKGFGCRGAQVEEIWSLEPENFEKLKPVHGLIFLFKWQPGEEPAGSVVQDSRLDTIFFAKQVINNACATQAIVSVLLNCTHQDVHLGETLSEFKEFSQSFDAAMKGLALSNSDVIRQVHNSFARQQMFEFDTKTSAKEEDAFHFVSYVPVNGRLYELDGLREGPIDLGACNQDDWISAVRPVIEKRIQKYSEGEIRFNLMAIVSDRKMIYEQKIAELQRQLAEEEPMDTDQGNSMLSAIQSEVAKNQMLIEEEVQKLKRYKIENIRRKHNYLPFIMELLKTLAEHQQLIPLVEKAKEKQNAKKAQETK
# How it was run: as §1
# USP10 = USP10 (UniProt Q14694)
# USP10, sequence (Q14694 whole entry): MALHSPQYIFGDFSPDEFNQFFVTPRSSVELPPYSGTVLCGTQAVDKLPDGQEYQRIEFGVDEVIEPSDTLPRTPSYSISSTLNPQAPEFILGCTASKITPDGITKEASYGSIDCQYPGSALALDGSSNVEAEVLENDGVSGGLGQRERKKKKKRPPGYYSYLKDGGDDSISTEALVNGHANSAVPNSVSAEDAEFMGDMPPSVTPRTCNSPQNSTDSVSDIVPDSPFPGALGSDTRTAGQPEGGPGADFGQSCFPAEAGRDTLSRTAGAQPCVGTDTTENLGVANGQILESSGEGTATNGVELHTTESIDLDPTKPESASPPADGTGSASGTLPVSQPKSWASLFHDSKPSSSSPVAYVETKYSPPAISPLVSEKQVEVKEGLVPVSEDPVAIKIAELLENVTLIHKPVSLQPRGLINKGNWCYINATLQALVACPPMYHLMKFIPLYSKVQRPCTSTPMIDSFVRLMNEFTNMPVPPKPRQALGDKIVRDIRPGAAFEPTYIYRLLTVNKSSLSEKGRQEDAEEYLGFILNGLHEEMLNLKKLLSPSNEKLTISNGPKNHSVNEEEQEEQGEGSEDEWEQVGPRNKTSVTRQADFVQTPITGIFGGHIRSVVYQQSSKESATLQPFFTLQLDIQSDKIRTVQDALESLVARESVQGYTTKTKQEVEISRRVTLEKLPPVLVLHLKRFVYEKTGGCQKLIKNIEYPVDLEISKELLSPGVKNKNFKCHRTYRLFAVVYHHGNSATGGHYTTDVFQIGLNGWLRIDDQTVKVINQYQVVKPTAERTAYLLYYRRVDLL
# How it was run: as §1
# USP15 = molecular target: T6, USP15 (UniProt Q9Y4E8)
# T6 sequence (whole entry): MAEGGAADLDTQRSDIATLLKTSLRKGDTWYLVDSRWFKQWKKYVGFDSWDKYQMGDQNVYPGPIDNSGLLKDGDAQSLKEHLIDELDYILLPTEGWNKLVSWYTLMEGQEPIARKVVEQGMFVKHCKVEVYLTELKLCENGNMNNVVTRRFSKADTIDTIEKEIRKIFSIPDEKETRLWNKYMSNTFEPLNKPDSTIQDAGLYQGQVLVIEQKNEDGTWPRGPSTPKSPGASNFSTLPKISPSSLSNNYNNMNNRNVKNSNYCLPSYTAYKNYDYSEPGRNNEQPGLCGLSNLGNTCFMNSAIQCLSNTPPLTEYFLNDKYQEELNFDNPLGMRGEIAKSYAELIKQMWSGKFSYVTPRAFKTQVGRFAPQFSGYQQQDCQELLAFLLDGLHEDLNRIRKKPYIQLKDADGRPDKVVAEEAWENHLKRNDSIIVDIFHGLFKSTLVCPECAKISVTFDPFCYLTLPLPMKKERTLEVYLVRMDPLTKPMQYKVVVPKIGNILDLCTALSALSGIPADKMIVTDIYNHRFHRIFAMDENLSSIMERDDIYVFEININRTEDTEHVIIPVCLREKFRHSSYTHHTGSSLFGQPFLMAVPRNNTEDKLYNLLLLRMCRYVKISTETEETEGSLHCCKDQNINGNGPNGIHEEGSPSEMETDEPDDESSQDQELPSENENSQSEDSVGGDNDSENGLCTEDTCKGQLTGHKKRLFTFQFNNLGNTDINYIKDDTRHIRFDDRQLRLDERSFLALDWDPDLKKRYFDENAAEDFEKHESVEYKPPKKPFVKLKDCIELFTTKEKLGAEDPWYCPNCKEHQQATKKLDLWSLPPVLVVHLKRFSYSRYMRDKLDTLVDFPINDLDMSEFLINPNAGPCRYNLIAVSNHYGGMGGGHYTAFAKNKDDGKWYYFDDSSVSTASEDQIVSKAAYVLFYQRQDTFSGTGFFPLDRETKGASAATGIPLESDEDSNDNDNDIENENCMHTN
# How it was run: as §1
# USP16 = USP16 (UniProt Q9Y5T5)
# USP16, sequence (Q9Y5T5 whole entry, looked up): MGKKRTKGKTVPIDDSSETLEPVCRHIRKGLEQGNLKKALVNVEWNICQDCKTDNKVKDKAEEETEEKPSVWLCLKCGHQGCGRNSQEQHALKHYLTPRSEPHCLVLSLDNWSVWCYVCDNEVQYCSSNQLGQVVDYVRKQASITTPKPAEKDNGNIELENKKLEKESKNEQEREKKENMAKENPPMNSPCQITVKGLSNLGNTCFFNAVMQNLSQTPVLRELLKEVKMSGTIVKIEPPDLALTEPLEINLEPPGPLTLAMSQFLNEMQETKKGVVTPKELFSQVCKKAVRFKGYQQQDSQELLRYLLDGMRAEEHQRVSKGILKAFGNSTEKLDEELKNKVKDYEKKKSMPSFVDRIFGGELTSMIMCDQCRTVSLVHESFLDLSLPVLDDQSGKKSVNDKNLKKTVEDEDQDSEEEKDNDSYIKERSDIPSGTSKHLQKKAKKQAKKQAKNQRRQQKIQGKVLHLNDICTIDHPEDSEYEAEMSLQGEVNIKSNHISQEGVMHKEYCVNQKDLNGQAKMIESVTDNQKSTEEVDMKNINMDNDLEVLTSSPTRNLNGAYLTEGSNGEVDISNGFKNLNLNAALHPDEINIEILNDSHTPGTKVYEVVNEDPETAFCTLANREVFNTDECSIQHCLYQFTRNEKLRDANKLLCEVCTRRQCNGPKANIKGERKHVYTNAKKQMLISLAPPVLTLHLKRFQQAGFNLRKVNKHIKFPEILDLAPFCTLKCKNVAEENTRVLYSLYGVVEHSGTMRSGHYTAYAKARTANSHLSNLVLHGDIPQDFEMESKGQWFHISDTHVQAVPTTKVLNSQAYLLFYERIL
# How it was run: as §1
structure (smiles),measurement,setting,value
CS(=O)(=O)N1CCCN(C(=O)CCl)CC1,log2 ratio of Biotin-Ahx-Ub-VS probe labelling,OTUD6B,-0.512
same,log2 ratio of Biotin-Ahx-Ub-VS probe labelling,OTUD7B,-0.631
same,log2 ratio of Biotin-Ahx-Ub-VS probe labelling,PRPF8,-0.104
same,log2 ratio of Biotin-Ahx-Ub-VS probe labelling,PSMD7,-0.148
same,log2 ratio of Biotin-Ahx-Ub-VS probe labelling,UCHL1,-1.95 (active)
same,log2 ratio of Biotin-Ahx-Ub-VS probe labelling,UCHL3,0.112
same,log2 ratio of Biotin-Ahx-Ub-VS probe labelling,UCHL5,-0.235
same,log2 ratio of Biotin-Ahx-Ub-VS probe labelling,USP10,-0.0225
same,log2 ratio of Biotin-Ahx-Ub-VS probe labelling,USP15,-0.193
same,log2 ratio of Biotin-Ahx-Ub-VS probe labelling,USP16,0.245
